NIH3T3 tox: Cytotoxic Profiling in NIH 3T3 Cell Line of Diverse Libraries Using Quantitative High-Throughput Screening; NIH 3T3 viability, CellTiter-Glo ATP luminescence, 48-72 h; Potency, µM (top dose mostly 96.7 µM), most hits filed as inhibitors; actives 4.3% (n = 94,000); AID 1345082, 2018; also: nearly all actives have a fitted effect of over 55% in size
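Mouse fibroblast NIH 3T3 cells, 400 per well, received compound via pintool and were incubated for 48 or 72 hr prior to CellTiter-Glo ATP luminescence measurement.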
hNpr1 antagonist: Natriuretic polypeptide receptor (hNpr1) antagonism - Primary qHTS; actives 1.6% (n = 76,000); HEK293 hNpr1 GloSensor cGMP, ANP-stimulated luminescence; AID 1347048, 2019; Potency, µM (highest dose often 46.3 µM), most hits filed as inhibitors; Atrial natriuretic peptide receptor 1 (Homo sapiens), P16066; calls by dose curve; also: nearly all actives have a fitted effect of over 60% in size
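HEK293 cells stably expressing human Npr1 and cGMP GloSensor pGS-40F, loaded 2 h with 2% GloSensor reagent, given compound 30 min at room temperature. Luminescence read before and 20 min after 0.1 nM hNppA.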
FLuc inh: Firefly luciferase inhibition profiling of diverse chemical library using quantitative high-throughput screening; actives 2.5% (n = 76,000); Potency, µM (top dose mostly 115 µM), usual class: inhibitors; Luciferin 4-monooxygenase (Photinus pyralis), P08659; AID 1347043, 2019; purified P. pyralis luciferase, luminescence, biochemical; also: nearly all actives have a fitted effect of over 65% in size
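Luminescence read by CCD imaging after purified firefly luciferase (10nM final) was added to substrate buffer holding 10uM D-luciferin and 10uM ATP, pH 7.5, pre-dosed with compound.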
HEK cytotox: Cytotoxic Profiling in HEK 293 Cell Line of Diverse Libraries Using Quantitative High-Throughput Screening; HEK 293 viability, ATP luminescence (CellTiter-Glo), 48-72 h; Potency, µM (highest dose often 115 µM), actives largely listed as inhibitors; actives 6.6% (n = 94,000); also: nearly all actives have a fitted effect of over 60% in size
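Cells seeded first (HEK 293, 250 cells/well), then compound added by pintool. Incubation ran 48 or 72 hr at 37 degree Celsius. CellTiter-Glo was added and luminescence imaged after 10 min at room temperature.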
Hits are given with their value; 0 = inactive; ? = inconclusive; - = no result given. An excerpt weighted towards active compounds, which were near 11% of everything screened. Unless noted, calls follow the shape of the dose curve; as a rule, active = well fitted curve in the direction sought with a large enough effect; inconclusive = small, poorly fitted or top-dose-only effect, or another doubt; inactive = no such curve, though single readings can be large; an effect the other way counts as inactive or inconclusive.

SMILES | NIH3T3 tox | hNpr1 antagonist | FLuc inh | HEK cytotox
O=C(c1cccnc1)N1CCN(c2ccc3nnc(C4CC4)n3n2)CC1 | 0 | - | - | 0
Fc1ccc(CN2CC[C@H](c3nc4ccccc4s3)C2)cc1F | ? | 0 | 45µM | 100µM
O=C(Nc1cccc(C(F)(F)F)c1)N[C@H]1CO[C@H]2[C@@H]1OC[C@@H]2n1cc(CC2CCCCC2)nn1 | ? | ? | 0 | 40µM
COc1ccc(NC(=O)Cc2c[nH]c3ncc(-c4cnn(C)c4)cc23)cn1 | 50.1µM | 0 | 0 | 0
CC1(CNc2ccccc2)COc2ccc(C(=O)Nc3ccc4[nH]ccc4c3)cc2N1 (configuration not stated) | 40µM | 0 | 10µM | ?
COc1ccccc1CC(=O)NC1CCN(c2cc(C(F)(F)F)nc(C)n2)CC1 | 0 | 0 | 0 | 0
CCOc1ccccc1CNC(=O)c1c(C)noc1-c1ccc2c(c1)OCO2 | ? | 0 | 0 | ?
CC(=O)NC1(C)CCN(Cc2ccc(-c3ccc4ccccc4c3)cc2)C1 (configuration not stated) | 25µM | 16µM | ? | 28µM
Cc1nc(CN2Cc3nc(OCc4ccc(F)cc4)ccc3OCC2=O)cs1 | ? | ? | 0 | 71µM
CC1(C)[C@H](Cc2cc(CN3CCN(c4ccccc4)CC3)on2)C[C@@H]1NCC1CC1 | ? | 0 | 0 | 89µM
O=C(NCCN1CCCCC1)c1ccc(-c2nnc3ccc(NC(=O)C4CCC4)cn23)cc1 | 0 | 0 | 0 | 0
Cn1nccc1-c1cc2c(cn1)CN(Cc1ccncc1)CCN2 | 0 | 0 | 0 | ?
COc1ccc(-c2[nH]nc3ncc(-c4ccc(C)cc4)nc23)cc1F | 40µM | 0 | 0 | 45µM
CCn1ncc(NC(=O)Cn2ncc3cc(-c4ccc(C(=O)N(C)C)cc4)ccc32)n1 | 0 | 0 | 6.3µM | 45µM
CCOC(=O)C[C@@H]1C[C@@H](C(C)C)[C@H](CNC(=O)c2ccncc2)C=C1C | ? | ? | 0 | 89µM
CN(C)c1cccc(NC(=O)Cc2c[nH]c3ncc(-c4cnn(C)c4)cc23)c1 | 31.6µM | 0 | 0 | 70.8µM
CCCCc1ccc(NC(=O)c2ccc3c(c2)N(S(C)(=O)=O)CC3)cc1 | 0 | 0 | 0 | 0
COc1ccc(-c2nnc(C[C@@H]3C[C@@H](C(C)C)[C@H](CN(C)CCc4ccccn4)C=C3C)o2)cc1 | 35.5µM | 0 | 0 | 22.4µM
Cc1cccc(-c2cccc(CN3CCC(NC(=O)c4ccccc4F)CC3)c2)c1 | 39.8µM | - | - | ?
O=C(NCc1cccs1)C1CCc2nc(N3CCN(C(=O)C4CCC4)CC3)sc2C1 (configuration not stated) | 0 | 0 | 0 | 0
O=C1Nc2ccccc2CC12CCN(Cc1ccccc1)CC2 | 0 | 0 | 0 | 0
O=C(Cc1ccc(F)cc1)N1CCC2(C1)C(=O)N(CCc1ccccc1)c1ccccc12 (configuration not stated) | ? | 0 | 0 | 45µM
COc1ccc(C(=O)Nc2nc3c(s2)C[C@@H]2[C@](C)(CO)[C@H](O)CC[C@@]2(C)[C@@H]3CC(=O)N2CCOCC2)cc1 | 0 | 0 | 0 | 0
C[C@]1(CO)[C@H]2Cc3sc(NC(=O)c4ccco4)nc3[C@@H](CC(=O)Nc3ccccc3)[C@]2(C)CC[C@H]1O | ? | 0 | 0 | ?
CCN(CC)c1ccc(NC(=O)CCn2ccn3nc4c(c3c2=O)CCCC4)c(C)c1 | 39.8µM | 0 | 0 | ?
SMILES | NIH3T3 tox | hNpr1 antagonist | FLuc inh | HEK cytotox
O=C(Cc1ccsc1)N1CC(c2noc(COc3ccccc3)n2)C1 | 0 | 0 | 0 | ?
Cc1ccc(CNC(=O)c2cccc3c2CCN3C(=O)c2ccc(F)cc2)o1 | 0 | 0 | 0 | ?
CC(C)C[C@@H]1N[C@H](C(=O)NCCN(C)C)Cc2cn(Cc3ccccn3)c3cccc1c23 | 28.2µM | 0 | 0 | ?
O=[S+]1([O-])NC2(CCN(Cc3ccncc3)CC2)CNc2ccccc21 | 0 | 0 | 0 | 0
O=C(Nc1ccc2[nH]ccc2c1)C1=NO[C@@H]2CN(c3ccccn3)C[C@H]12 | 0 | 0 | 0 | ?
COC(=O)[C@@H]1Cc2c([nH]c3ccccc23)[C@H]2C[C@H](NCCO)C[C@@H](c3ccccc3)N21 | 45µM | 0 | ? | ?
